From PubChem BioAssay (EPA / NIEHS)
“And” between values parts separate entries of the source, which are not always exact repeats. Identical values can stand only once. Inconclusive results are not listed. Some compounds were tested as several samples or in several runs, with calls that do not always agree. The source made the active and inactive calls. How the source made its calls: active means hit-call score of the fitted dose curve at least 0.9, where 1 is the maximum; inconclusive means response in the unintended direction; inactive means score below 0.9.

Target: chimpanzee Androgen Receptor (AR), AR (gene 747460) (UniProt O97775)
Sequence (O97775 whole entry, looked up): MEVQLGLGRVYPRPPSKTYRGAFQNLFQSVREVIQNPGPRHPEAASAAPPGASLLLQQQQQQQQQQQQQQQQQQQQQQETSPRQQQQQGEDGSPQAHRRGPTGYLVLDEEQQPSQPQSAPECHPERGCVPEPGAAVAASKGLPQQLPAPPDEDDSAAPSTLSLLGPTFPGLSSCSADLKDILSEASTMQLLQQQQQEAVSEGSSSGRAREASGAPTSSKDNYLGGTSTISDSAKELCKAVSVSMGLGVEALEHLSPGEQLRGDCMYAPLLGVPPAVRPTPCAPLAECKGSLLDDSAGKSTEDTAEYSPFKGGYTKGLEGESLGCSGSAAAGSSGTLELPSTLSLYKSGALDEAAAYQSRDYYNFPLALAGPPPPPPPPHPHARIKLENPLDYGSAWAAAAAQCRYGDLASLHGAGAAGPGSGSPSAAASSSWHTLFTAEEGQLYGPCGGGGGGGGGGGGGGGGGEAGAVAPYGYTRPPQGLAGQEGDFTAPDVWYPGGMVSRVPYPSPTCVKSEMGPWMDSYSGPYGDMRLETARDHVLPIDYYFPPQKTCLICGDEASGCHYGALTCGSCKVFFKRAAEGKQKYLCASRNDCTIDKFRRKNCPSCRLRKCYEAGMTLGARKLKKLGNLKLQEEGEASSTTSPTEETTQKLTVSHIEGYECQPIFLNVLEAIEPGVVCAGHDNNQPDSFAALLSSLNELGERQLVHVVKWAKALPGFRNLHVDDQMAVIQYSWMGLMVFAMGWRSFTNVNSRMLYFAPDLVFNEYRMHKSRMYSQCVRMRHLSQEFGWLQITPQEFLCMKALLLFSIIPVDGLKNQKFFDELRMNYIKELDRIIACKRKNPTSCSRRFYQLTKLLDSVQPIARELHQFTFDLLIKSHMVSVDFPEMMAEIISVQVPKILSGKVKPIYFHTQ
Assay: NVS_NR_cAR: NovaScreen (NVS) Nuclear Receptor Binding Assay for chimpanzee Androgen Receptor (AR) (AID 2283346);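 further: a loss of bound radioligand signal versus DMSO counts as binding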
Description: NVS_NR_cAR is a biochemical, single-readout assay that uses extracted gene-proteins from Sf9/Sf21 in a cell-free assay. Measurements were taken 72 hours after chemical dosing in a 96-well plate.NVS_NR_cAR is one of one assay component(s) measured or calculated from the NVS_NR_cAR assay. It is designed to make measurements of radioligand binding, a form of binding reporter, as detected with scintillation counting signals by Lysate-based radiodetection technology.Data from the assay component NVS_NR_cAR was analyzed into 1 assay endpoint. This assay endpoint, NVS_NR_cAR, was analyzed in the positive analysis fitting direction relative to DMSO as the negative control and baseline of activity. Using a type of binding reporter, loss-of-signal activity can be used to understand changes in the binding as they relate to the gene AR. Furthermore, this assay endpoint can be referred to as a primary readout, because the performed assay has only produced 1 assay endpoint. To generalize the intended target to other relatable targets, this assay endpoint is annotated to the nuclear receptor intended target family, where the subfamily is steroidal.
Binding assays used specific radioligands (tritiated, iodinated) with non-radioactive competitive displacement ligands in agonist or antagonist protocols (as indicated) and various reference compounds and inhibitors to titrate specific binding to receptors and transporters. Most enzyme assays (CYPs, kinases, phosphatases, proteases, HDACs) used recombinant protein and specific substrates (fluorescence mostly, some colorimetric and radioactive) and inhibitors, followed by a biochemical separation of substrate and product. All assays for the biochemical HTS were initially run in duplicate at a single concentration (10 uM for CYP450 assays and 25 uM for all others). […] Each assay was run with positive and negative controls, and concurrent controls on every plate. The follow-up (secondary) screen tested active chemical-pairs in concentration series, as well as a few additional assays not tested in the primary screen, some selected negative inactives, and several cases re-run in the concentration series for confirmatory purposes.

Row | Structure (SMILES) | AC50 | outcome
1 | CN(C)C(=O)Nc1ccc(Cl)c(Cl)c1 | 25 µM (active) | 
2 | CC(=O)S[C@@H]1CC2=CC(=O)CC[C@]2(C)[C@H]2CC[C@@]3(C)[C@@H](CC[C@@]34CCC(=O)O4)[C@H]12 | 6.35 nM (active) and 29.2 nM (active) | 
3 | O=C(c1ccc(O)cc1O)c1ccc(O)cc1O | 2.73 µM (active) | 
4 | S=C(S)NCCNC(=S)S.[Mn+2].[S-]C([S-])=NCCN=C([S-])[S-].[Zn+2] | 12.5 µM (active) | 
5 | Oc1ccc(C(c2ccc(O)cc2)C(Cl)(Cl)Cl)cc1 | 6.15 µM (active) | 
6 | CC(C)(c1ccc(O)cc1)c1ccc(O)cc1 | 16.5 µM (active) and 17.8 µM (active) and 25.4 µM (active) | 
7 | CSC(=O)c1cccc2nnsc12 | 1.02 µM (active) | 
8 | N[C@@H](Cc1cc(I)c(Oc2ccc(O)c(I)c2)c(I)c1)C(=O)O |  | inactive
9 | C[C@]12CC[C@@H]3c4ccc(O)cc4C[C@@H](CCCCCCCCCS(=O)CCCC(F)(F)C(F)(F)F)[C@H]3[C@@H]1CC[C@@H]2O (some centres undefined) | 15.5 µM (active) | inactive
10 | CCOC(=O)c1ccc(O)cc1 |  | inactive
11 | C#C[C@]1(O)CC[C@H]2[C@@H]3CCC4=CC(=O)CC[C@@H]4[C@H]3CC[C@@]21CC | 2.29 nM (active) and 5.63 nM (active) | 
12 | C=CCOC(Cn1ccnc1)c1ccc(Cl)cc1Cl (centres undefined) | 9.9 µM (active) | 
13 | C[C@]12C[C@H](O)[C@H]3[C@@H](CCC4=CC(=O)CC[C@@]43C)[C@@H]1CC[C@@H]2C(=O)CO | 4.56 µM (active) | 
